Measured values published in PubChem BioAssay AID631 (The Scripps Research Institute Molecular Screening Center, 2007).
Hit rate of the full screen: of about 200,000 compounds, about 810 (0.41%) were called active. The full list was thinned out, with actives kept by preference. Values without a mark were called inactive. Rule as the data show it: active = activation above about 19%; inactive = the rest.

Each compound was assayed against Peroxisome proliferator-activated receptor gamma (Homo sapiens) (UniProt P37231) (assay: enhancers of SRC-1 binding to PPARgamma – biochemical, primary screen (AID 631;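 also: 0% = DMSO and 100% = reference agonist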)). Settings: PPARgamma-SRC-1 coactivator recruitment biochemical assay; at 8 µM; active compounds read high.
Peroxisome proliferator-activated receptor gamma (Homo sapiens), sequence (P37231 whole entry, looked up): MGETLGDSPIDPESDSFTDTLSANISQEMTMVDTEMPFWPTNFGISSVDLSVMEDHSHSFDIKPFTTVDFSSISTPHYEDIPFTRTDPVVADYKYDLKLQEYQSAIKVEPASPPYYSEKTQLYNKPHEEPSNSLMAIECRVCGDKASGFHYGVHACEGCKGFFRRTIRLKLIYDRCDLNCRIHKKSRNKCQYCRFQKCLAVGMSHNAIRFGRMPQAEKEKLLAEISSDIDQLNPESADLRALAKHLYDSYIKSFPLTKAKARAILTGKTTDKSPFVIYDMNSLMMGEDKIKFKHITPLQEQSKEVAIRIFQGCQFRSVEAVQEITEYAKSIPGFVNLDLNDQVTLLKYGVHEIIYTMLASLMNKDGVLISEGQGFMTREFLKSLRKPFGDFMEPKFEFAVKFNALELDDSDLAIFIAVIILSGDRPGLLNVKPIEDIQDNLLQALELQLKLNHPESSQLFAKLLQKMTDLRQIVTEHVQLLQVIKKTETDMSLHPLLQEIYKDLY

| Structure (SMILES) | activation |
| --- | --- |
| Cc1ccc2c(c1)C1CN(C)CCC1N2C(=O)Cn1nnc(-c2ccccc2F)n1 (stereo not given) | 3.5% |
| COc1cccc(-c2nc3ccc(N4CCN(C)CC4)cc3[nH]2)c1 | 3.8% |
| CSC1=NP(=S)(SC)N(C)c2nc3n(c21)CCC3 (stereo not given) | 65.3% (active) |
| OCC#CC[N+]1(CC#Cc2ccccc2)CCCC1 | 4.2% |
| CC(=O)NC(=O)NC(C)Cc1ccccc1 (stereo not given) | 6.2% |
